# Data from PubChem BioAssay (Tox21).
# Inconclusive results are not listed. Active and inactive are the calls of the source. Calls come from the whole dose curve.
# Assay: qHTS assay to identify small molecule agonists or antagonists of the thyroid stimulating hormone receptor (TSHR) signaling pathway - wild type cell line counter screen (AID 1259384)
# Settings: HEK293 wild type, cAMP HTRF counter-screen, stronger effect = higher value; series mostly up to 92.4 µM; cAMP activity change: at the top concentration
# Text: U.S. Tox21 Program National Center for Advancing Translational Sciences [NCATS] NIH Chemical Genomics Center [NCGC] U.S. Environmental Protection Agency [EPA] National Institutes of Environmental Health Sciences [NIEHS] National Toxicology Program [NTP] U.S. Food and Drug Administration [FDA] Tox21 Assay Overview: TSHR is the receptor for thyrotropin (thyroid stimulating hormone or TSH), a member of the glycoprotein hormone family. TSH is released by the anterior pituitary gland and is the main regulator of thyroid gland growth and development. Upon binding circulating thyrotropin, a G-protein signal cascade activates adenylyl cyclase and […] cAMP concentration is increased. cAMP is a key second messenger involved extensively in cellular signal transduction pathways associated with the majority of G-protein coupled receptors (GPCRs). The activation of these GPCRs by neurotransmitters, lipids, nucleotides, peptides and hormones results in the activation or the inhibition of plasma membrane-bound adenylate cyclase through heterotrimeric G-proteins. A cell-based TSHR-Hek293 assay can be used to identify TSHR agonists. To eliminate the false positive compounds identified from screening a cell-based TSHR-Hek293 cell line, cAMP assay in a wild type Hek293 cells was used as a counter screening.
# Tox21 Assay Protocol Summary: Hek293 cells (wild type) were dispensed at 800 cells/4 uL/well in 1536-well white plates using a Multidrop dispenser. After the assay plates were incubated at a 37 C/5% CO2 incubator for 18 hrs, 23 nL of compounds dissolved in DMSO, positive controls or DMSO only was transferred to the assay plate by a pin tool, followed by 1 ul medium containing Ro20-1724. After 30 min of incubation at room temperature, 2.5 ul/well of cAMP-d2 and 2.5 ul/well of anti-cAMP-cryptate were added respectively into the assay plates using a Flying Reagent Dispenser. The plates were incubated at room temperature for 1 hr. The fluorescence intensity in the plates was measured using an Envision plate reader. Each test compound was measured at 15 concentrations and in triplicates.
# % is set by controls: 0 for no effect and ±100 for the full control effect.
Structure (SMILES),cAMP activity change,outcome
Nc1ccc(S(=O)(=O)Nc2ccnn2-c2ccccc2)cc1,3.46% [at 18.9 µM] (inactive),–
O=C(O)COc1nn(Cc2ccccc2)c2ccccc12,0.424% [at 42.5 µM] (inactive),–
O=c1n(CCO)c(=O)n(CCO)c(=O)n1CCO,–,inactive
C=C1CC[C@H]2C[C@@H]1C2(C)C,5.91% (inactive),–
CN1CCCC1,-7.07% (inactive),–
COC(=O)CCSCCC(=O)OC,3.1% (inactive),–
CCOC(=O)c1cccc(N)c1,-1.98% [at 42.5 µM] (inactive),–
O=C(O)CCCl,2.84% (inactive),–
NCCc1cnc[nH]1,11.1% [at 42.5 µM] (inactive),–
c1ccc(CC2=NCCN2)cc1,0.795% [at 42.5 µM] (inactive),–
COC(=O)[C@@H](N)Cc1ccc(O)c(O)c1,0.958% [at 42.5 µM] (inactive),–
COc1cc(C(=O)N2CCCCCCC2)cc(OC)c1OC,0.784% [at 42.5 µM] (inactive),–
N=C(N)c1ccccc1,1.34% (inactive),–
CC(=O)N(CC(O)CO)c1c(I)c(C(=O)NCCO)c(I)c(C(=O)NCC(O)CO)c1I (stereo not given),-3.55% [at 42.5 µM] (inactive),–
C=C(C)CS(=O)(=O)O,-1.58% (inactive),–
CC(C)(O)C#CC(C)(C)O,-3.82% (inactive),–
CC(C)(c1ccc(O)cc1)c1ccc(O)cc1,–,inactive
NCCCNCCSP(=O)(O)O,-0.261% [at 8.39 µM] (inactive),–
N[C@H]1CN(c2c(F)cc3c(=O)c(C(=O)O)cn(C4C[C@H]4F)c3c2Cl)CC12CC2 (stereo not given in full),-2.45% [at 42.5 µM] (inactive),–
COCCCOCCCOC,2.1% (inactive),–

Structure (SMILES),cAMP activity change,outcome
Cc1cccc(C)c1NC(=O)C(C)N (stereo not given),-4.22% [at 42.5 µM] (inactive),–
Nc1c[n+](N2CCOCC2)no1,-2.47% [at 42.5 µM] (inactive),–
CC/C=C\CC/C=C/C(OCC)OCC,0.658% (inactive),–
CC1(C)CO[C@@H](CC(=O)O)CN1,-0.682% [at 42.5 µM] (inactive),–
C=C[Si](OC(=C)C)(OC(=C)C)OC(=C)C,0.735% (inactive),–
CCOC(=O)c1c(C)n(C)c2ccc(O)cc12,5.26% [at 42.5 µM] (inactive),–
CCCCCCCCCCCCCCCCC,-4.37% (inactive),–
CC(=O)OCC(=O)[C@@]1(O)CCC2C3CCC4=CC(=O)CC[C@]4(C)C3[C@@H](O)C[C@@]21C (stereo not given in full),1.56% [at 42.5 µM] (inactive),–
NS(=O)(=O)c1ccc(C(=O)O)cc1,0.772% [at 42.5 µM] (inactive),–
CCCCCCCCCCCCCC=O,0.631% [at 8.39 µM] (inactive),–
CCOC(=O)C(=O)OCC,3.53% (inactive),–
CCOC(=O)CC(C)=O,-1.92% (inactive),–
CCOC(=O)[C@H](CCc1ccccc1)N[C@@H](C)C(=O)N1[C@H](C(=O)O)C[C@@H]2CCC[C@@H]21,7.75% [at 42.5 µM] (inactive),–
CC(C)NCC(O)c1ccc(NS(C)(=O)=O)cc1 (stereo not given),1.75% (inactive),–
O=C1NC(=O)[C@@]2(CCOc3ccc(F)cc32)N1,1.7% [at 42.5 µM] (inactive),–
Cc1ccc(Cl)cc1Cl,-1.94% (inactive),–
C=C(C)C(=O)OCCCCCCCC(C)C,-0.126% (inactive),–
CCN(Cc1ccncc1)C(=O)C(CO)c1ccccc1 (stereo not given),6.58% [at 42.5 µM] (inactive),–
Cc1cc2c(cc1S(N)(=O)=O)S(=O)(=O)CCC2,3.17% [at 42.5 µM] (inactive),–
CCCCOCCOCCOCCCC,3.01% (inactive),–
